Data on 17 compounds can be found in PubChem BioAssay (NCATS).

Inconclusive results are not listed. The source made the active and inactive calls. Calls come from the whole dose curve; as a rule, active = well fitted inhibition curve with a large enough effect; inconclusive = small, poorly fitted or top-dose-only effect; inactive = flat fitted curve, though single readings scatter. Bridge positions count the residues as written; N and C are the ends. Square brackets hold non-standard residues; d marks the D form. Peptide text beside a SMILES is read from it. * marks the point of attachment. Ileψ(thiazoline)Cys = CC[C@H](C)[C@H](N)C1=N[C@H](C(=O)*)CS1; d(aIle) = CC[C@H](C)[C@@H](N)C(=O)O; dOrn = NCCC[C@@H](N)C(=O)O
Potency is the fitted concentration of half-maximal effect.

The subject of the first assay is TAB165. In words: qHTS profiling for inhibitors of Plasmodium falciparum proliferation (AID 504749).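 For activity, negative = inhibition: 0% = DMSO vehicle and full inhibition = artemisinin control.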 Note: nearly all actives have a fitted effect of over 60% in size. The note with it: P. falciparum in erythrocytes, SYBR Green DNA, 72 h; series mostly up to 12.8 µM; activity, negative = inhibition: at the top concentration. In a few lines:
(§1)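 Infected RBCs, 0.3% parasitemia/2.5% Hct final; cpd 72 h, 37 C, 5% CO2; lysis buffer with saponin/triton/SYBR Green I, o/n RT dark; FI 485/535; norm. to artemisinin (0.29 uM) and DMSO.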
Background: Quantitative high-throughput screening tests each substance at several concentrations.
For `C[C@H](CCC(=O)O)[C@H]1CC[C@@H]2[C@@H]3[C@@H](O)C[C@H]4C[C@@H](O)CC[C@@]4(C)[C@H]3CC[C@@]21C`, the “activity, negative = inhibition” value was -23.9% (inactive).

Take `CN(C/C=C\c1ccccc1)Cc1cccc2ccccc12`: the “activity, negative = inhibition” value was -0.652% [at 28.7 µM] (inactive).

For `CCN(CCCCOC(=O)c1ccc(OC)c(OC)c1)[C@@H](C)Cc1ccc(OC)cc1`, the “activity, negative = inhibition” value is -7.49% (inactive). As to `CCC(=O)OCC(=O)[C@@]1(OC(=O)CC)[C@H](C)C[C@@H]2[C@@H]3[C@H]([C@@H](O)C[C@@]21C)[C@]1(C)C=CC(=O)C=C1C[C@@H]3Cl`, the Potency is 3980 nM (active).

On to `C[C@H](C(=O)O)c1cccc(Oc2ccccc2)c1`, for which the “activity, negative = inhibition” value is 6.72% (inactive). Same read-out and setting: under `CC1(C)[C@@H](OC(=O)CCC(=O)O)CC[C@@]2(C)[C@H]1CC[C@@]1(C)[C@H]2C(=O)C=C2[C@H]3C[C@](C)(C(=O)O)CC[C@]3(C)CC[C@@]21C` stands 7.52% (inactive); under `CCOC(=O)O[C@@H](C)OC(=O)[C@@H]1N2C(=O)[C@@H](NC(=O)[C@@H](N)c3ccccc3)[C@H]2SC1(C)C`, 8.72% (inactive); under `Cc1ccsc1/C=C\C1=NCCCN1C`, 13.4% (inactive). Turning to `C#C[C@]1(O)CC[C@@H]2[C@H]3CCC4=CCCC[C@@H]4[C@@H]3CC[C@@]21C`, the “activity, negative = inhibition” value is -1.59% (inactive).

`CC[C@H](C)[C@H](N)C1=N[C@H](C(=O)N[C@@H](CC(C)C)C(=O)N[C@@H](CCC(=O)O)C(=O)N[C@@H](C(=O)N[C@H]2CCCCNC(=O)[C@@H](CC(N)=O)NC(=O)[C@@H](CC(=O)O)NC(=O)[C@@H](Cc3cnc[nH]3)NC(=O)[C@@H](Cc3ccccc3)NC(=O)[C@@H]([C@@H](C)CC)NC(=O)[C@@H](CCCN)NC2=O)[C@@H](C)CC)CS1` ({Ileψ(thiazoline)Cys}-LE[d(aIle)]K[dOrn][d(aIle)][dF][dH][dD][dN]; lactam 4-C): the “activity, negative = inhibition” value is 2.03% (inactive). With `O=C(O)COCCN1CCN([C@@H](c2ccccc2)c2ccc(Cl)cc2)CC1`, the “activity, negative = inhibition” value is -6.58% (inactive). On the same count and under the same terms, under `CCN(CC)CCOC(=O)[C@@H](Cc1cccc2ccccc12)C[C@@H]1CCCO1` stands -18.6% (inactive). Take `Clc1ccc([C@H](Cn2ccnc2)OCc2c(Cl)cccc2Cl)c(Cl)c1`: the Potency is 355 nM (active).

For `CC[C@H](CO)NCCN[C@@H](CC)CO`, the “activity, negative = inhibition” value is 2.59% (inactive).

Another assay has as its system W2. Described as above. The note with it: P. falciparum in erythrocytes, SYBR Green DNA, 72 h; series mostly up to 12.8 µM; activity, negative = inhibition: at the top concentration. In outline: as §1
Take `CN1CCO[C@H](c2ccccc2)c2ccccc2C1`: the Potency is 2030 nM (active).

As to `C[C@H](CCC(=O)O)[C@H]1CC[C@@H]2[C@@H]3[C@@H](O)C[C@H]4C[C@@H](O)CC[C@@]4(C)[C@H]3CC[C@@]21C`, the “activity, negative = inhibition” value is -0.501% (inactive). Regarding `CCC(=O)OCC(=O)[C@@]1(OC(=O)CC)[C@H](C)C[C@@H]2[C@@H]3[C@H]([C@@H](O)C[C@@]21C)[C@]1(C)C=CC(=O)C=C1C[C@@H]3Cl`, the Potency is 1610 nM (active).

As for `C[C@H](C(=O)O)c1cccc(Oc2ccccc2)c1`, the “activity, negative = inhibition” value was -0.717% (inactive). Same read-out and setting: under `CC1(C)[C@@H](OC(=O)CCC(=O)O)CC[C@@]2(C)[C@H]1CC[C@@]1(C)[C@H]2C(=O)C=C2[C@H]3C[C@](C)(C(=O)O)CC[C@]3(C)CC[C@@]21C` stands 0.334% (inactive). With `CCOC(=O)O[C@@H](C)OC(=O)[C@@H]1N2C(=O)[C@@H](NC(=O)[C@@H](N)c3ccccc3)[C@H]2SC1(C)C`, the Potency is 5730 nM (active). In the case of `Cc1ccsc1/C=C\C1=NCCCN1C`, the “activity, negative = inhibition” value is -1.19% (inactive). Regarding `Cc1cccc(CN2CCN([C@@H](c3ccccc3)c3ccc(Cl)cc3)CC2)c1`, the Potency is 3220 nM (active). Regarding `C#C[C@]1(O)CC[C@@H]2[C@H]3CCC4=CCCC[C@@H]4[C@@H]3CC[C@@]21C`, the “activity, negative = inhibition” value is 11.5% (inactive).

As for `CC[C@H](C)[C@H](N)C1=N[C@H](C(=O)N[C@@H](CC(C)C)C(=O)N[C@@H](CCC(=O)O)C(=O)N[C@@H](C(=O)N[C@H]2CCCCNC(=O)[C@@H](CC(N)=O)NC(=O)[C@@H](CC(=O)O)NC(=O)[C@@H](Cc3cnc[nH]3)NC(=O)[C@@H](Cc3ccccc3)NC(=O)[C@@H]([C@@H](C)CC)NC(=O)[C@@H](CCCN)NC2=O)[C@@H](C)CC)CS1` ({Ileψ(thiazoline)Cys}-LE[d(aIle)]K[dOrn][d(aIle)][dF][dH][dD][dN]; lactam 4-C), the “activity, negative = inhibition” value is -3.3% (inactive). With `O=C(O)COCCN1CCN([C@@H](c2ccccc2)c2ccc(Cl)cc2)CC1`, the Potency is 4550 nM (active). The same measure, in the same setting: next, `CCN(CC)CCOC(=O)[C@@H](Cc1cccc2ccccc12)C[C@@H]1CCCO1`: 2280 nM (active). Same read-out and setting: next, `Clc1ccc([C@H](Cn2ccnc2)OCc2c(Cl)cccc2Cl)c(Cl)c1`: 2030 nM (active); `C[C@@H](CNC1CCCCC1)OC(=O)c1ccccc1`: 2280 nM (active). Regarding `CC[C@H](CO)NCCN[C@@H](CC)CO`, the “activity, negative = inhibition” value was 12.9% (inactive).
